# From PubChem
# Compounds with a hit are over-represented: about 2.1% of the library has one in this group of screens.
# aSyn rescue: qHTS of alpha-syn Inhibitors; hit rate 0.14% among 370,000; AID 652106, 2013; Potency, µM (titrated, usually from 46.1 µM), for the others: at the highest dose growth rescue (activation), actives largely listed as activators; Yeast expressing alpha-synuclein, growth rescue, BacTiter-Glo, 24 h; further: % of control where 0% means no effect; nearly all actives have a fitted effect of over 65% in size
#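 Screening used galactose-induced yeast with toxic alpha-synuclein levels, exposed to compound for 24 hr at 30 deg C. Cell growth, read with BacTiter-Glo luminescence, gave the measured signal.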
# Mito fusion yeast: qHTS Assay for Small Molecule Inhibitors of Mitochondrial Division or Activators of Mitochondrial Fusion. hit rate 0.23% among 320,000. AID 485298, 2010. Potency, µM (series often up to 46.1 µM), inactives show at the top dose growth rescue (activation), hits mostly activators. S. cerevisiae fusion-defective mutant growth rescue, CellTiterGlo 48 h; further: % of control where 0% means no effect; nearly all actives have a fitted effect of over 45% in size
#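 Yeast fusion mutant, YPEG (non-fermentable carbon), compound, 48 h at 37C non-permissive; CellTiterGlo added, 10 min RT, luminescence read. Rescued growth = division inhibition.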
# Glioma ERSR ind: qHTS for Inducers of the Endoplasmic Reticulum Stress Response (ERSR) in Human Glioma: qHTS | U87-MG GRP78 promoter luciferase reporter, 16 h | Potency, µM, without a hit: at the highest dose activation, usual class: activators | hit rate 0.02% among 420,000; further: series mostly up to about 76 µM; % of control where 0% means no effect; nearly all actives have a fitted effect of over 35% in size
#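 Stably transfected U87-MG glioma cells carrying a GRP78-based luciferase sensor; 16 h compound incubation. Luminescence end-point read 10 min after Bright-Glo addition at room temperature.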
# AT treatment: qHTS Assay for Identifying a Potential Treatment of Ataxia-Telangiectasia | F2112 A-T fibroblasts, KAP-1 phosphorylation AlphaLISA; neocarzinostatin DNA damage 30 min before lysis | Potency, µM (doses to about 57.5 µM), for the others: top-dose activation, actives largely listed as activators | hit rate 0.19% among 320,000 | AID 485349, 2010; further: % of control where 0% means no effect; nearly all actives have a fitted effect of over 45% in size
#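 hTERT-immortalized A-T patient fibroblasts (F2112), 500 cells/well in OPTI-MEM, 1% FBS, got compounds for 60 min, then NCS for 30 min at 37C. Lysates were then assayed for phospho-KAP-1 by AlphaLISA (anti-pKAP1 donor, anti-KAP1 acceptor beads), 6 hr at 25C.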
# TDP43 rescue: qHTS of TDP-43 Inhibitors; Potency, µM (top dose mostly 46.1 µM), for the others: at the top dose growth rescue (activation), hits mostly activators; hit rate 1.8% among 410,000; TDP-43 expressing yeast growth rescue, BacTiter-Glo, 24 h; AID 652104, 2013; further: % of control where 0% means no effect; nearly all actives have a fitted effect of over 50% in size
#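 In this qHTS, compounds that restore growth of yeast expressing TDP-43 appear as activators. Cells (OD600=0.02, galactose medium, raffinose-pregrown) are incubated with compound 24 hr at 30 deg C and growth is quantified by BacTiter-Glo.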
# Abeta rescue: qHTS for compounds that reverse cellular toxicity of Amyloid beta (A-beta) peptide in yeast: Primary Screen | yeast expressing A-beta42, growth rescue, OD600, 48 h; response scale: 0% DMSO, 100% iron-clioquinol control | Potency, µM (titrated, usually from 46.1 µM), actives largely listed as activators | hit rate 0.063% among 410,000 | AID 1347071, 2019; further: nearly all actives have a fitted effect of over 55% in size
#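 Yeast growth medium received pinned compounds, then yeast cells expressing toxic A-beta were added; plates incubated at 30 C for 48 hr. Growth read as absorbance at 600 nm, normalized to DMSO and equimolar FeCl3 plus clioquinol controls.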
# Starred values were filed as active, the others as inactive; i = inactive; ? = inconclusive; . = not tested or not shown; ! = not confirmed by another sample; [ ] = dose if it differs, or a comment. The call rests on the fitted dose curve; in most records, active means well fitted curve in the direction sought with a large enough effect; inconclusive means small, poorly fitted or top-dose-only effect, or another doubt; inactive means no such curve, though single readings can be large; an effect the other way counts as inactive or inconclusive. Potency means the concentration at half of the fitted maximal effect.
SMILES,aSyn rescue,Mito fusion yeast,Glioma ERSR ind,AT treatment,TDP43 rescue,Abeta rescue
O=C(Nc1ccc2c(c1)OCCO2)C1CC1c1ccccc1 (stereo unspecified),-20%,17%,-4%,3%,25µM*,?
Cc1cc(OCC(=O)NNC(=S)NC(=O)c2ccc(Br)o2)ccc1Cl,?,2%,-2%,13%,20µM*,?
Cc1cccc(C)c1N(CCCc1cccnc1)C(=O)[C@@H](C)N,.,.,-2%,.,.,.
Cc1ccc(-c2csc3nc[nH]c(=S)c23)cc1,9%,28%,5%,.,18µM*,i
CC1CC(C)(C)N2C(=O)C3(Nc4ccccc4S3)c3cccc1c32 (stereo unspecified),?,27%,-2%,.,-35%,i
S=c1[nH]cnc2scc(-c3ccc(Br)cc3)c12,-3%,1%,-7%,0%,-5%[9.22 µM],?
O=C(Nc1cccc(N2CCC(NCc3cnn(-c4cccc(F)c4)c3)CC2)c1)c1ccncc1,.,.,-3%,.,.,.
CCC1C(=O)NCCN1Cc1ccc2c(c1)CN(Cc1cc(OC)ccc1OC)CCO2 (stereo unspecified),.,.,-4%,.,.,.
O=C(CSc1ccc(Cl)cc1)N1CCN(c2c(Cl)cccc2[N+](=O)[O-])CC1,?,-4%,?,-12%,?,i
C=C1C=C(C(F)F)n2ncc(C(=O)NCCc3ccc(Cl)cc3)c2N1,?,.,-1%,.,.,.
CN(C)c1ccc(C(CNC(=O)c2ccco2)N2CCCC2)cc1 (stereo unspecified),-6%,-1%,-3%,2%,18%,i
O=C(NCc1ccc(F)cc1)c1ccc(CSCc2cccc(Cl)c2)o1,.,.,-4%,.,22µM*,i
COc1cc(-c2ccno2)ccc1S(=O)(=O)N1CCN(c2ccc(F)cc2)CC1,.,.,-3%,.,25%,i
Cc1cc(/C=N/NC(N)=S)c(C)n1-c1ccc(Cl)c(Cl)c1,11%,3%,2%,-1%,18µM*,?
COc1ccc2c(CC(=O)Nc3ncc(C)s3)coc2c1,-8%,6%,5%,0%,.,i
CC(=O)N(Cc1c(C)nn(-c2ccccc2)c1Cl)c1ccc(Cl)cc1,18%,1%,-5%,1%,6%,i
O=C(c1cccc(Cl)c1)N1c2ncnn2C2(CCCCC2)[C@@H]2CCCC[C@@H]21,.,.,-2%,.,13µM*,i
COc1ccc(-n2c(C)nc3sc4c(c3c2=O)CCC4)cc1,7%,21%,0%,0%,13µM*,i
O=C(COc1ccc(Cl)cc1)NCC(c1ccco1)S(=O)(=O)c1ccc(Cl)cc1 (stereo unspecified),.,.,-2%,.,35µM*,i
NS(=O)(=O)c1ccc(NC(=O)COC(=O)Cn2cnc3ccccc3c2=O)cc1,-5%,.,-4%,30%,-21%,i
CC(=O)/C=C1\OCc2ccccc21,0%,.,.,.,8%,i
CC1CN(C(=O)Nc2ccc3snnc3c2)c2ccccc21 (stereo unspecified),1%,?,-2%,12%,16µM*,i
COC(=O)Oc1c(Br)c(=O)oc2ccccc12,12%,.,-6%,.,3.5µM*,i
Cc1cnc(SCc2ccccn2)nc1C1CCCN(Cc2ccsc2)C1 (stereo unspecified),.,.,-3%,.,.,.
C/C(=C\c1ccco1)CN1CCOc2ccc(C(C)(O)COc3ccccc3)cc2C1 (stereo unspecified),.,.,3%,.,.,.
SMILES,aSyn rescue,Mito fusion yeast,Glioma ERSR ind,AT treatment,TDP43 rescue,Abeta rescue
CCCc1nc(SCC(=O)c2ccccc2)c2c(=O)n(C)c(=O)n(C)c2n1,?,26%,1%,3%,14µM*,i
Cc1nc(-c2ccc(S(=O)(=O)Nc3cc(F)ccc3F)cc2)co1,16%,-2%,-1%,-8%,-9%,i
Nc1ccc(C(=O)OCC(=O)N2CCc3ccccc3C2)cc1[N+](=O)[O-],16%,11µM*,7%,-2%,9%,i
CC(=O)N1[C@@H]2CC3C4CC=C5C[C@@H](O)CC[C@]5(C)C4CC[C@]3(C)[C@@]21C(C)=O (stereo partly specified),9%,22µM*,-4%,-12%,19%,i
CCn1c(-c2ccccc2F)nc2cc(NC(C)=O)cc(C(=O)N(C)Cc3ccc4nccnc4c3)c21,.,.,-1%,.,.,.
COc1ccc2c(c1)-c1nc(-n3ncc(C(=O)N(C)CC4CCCN(C)C4)c3C3CC3)ncc1CC2 (stereo unspecified),.,.,-2%,.,.,.
CC(=O)N1CCn2c3ccc(C)cc3c3cccc1c32,14%,14%,4%,-1%,14µM*,i
Cc1nc(NC(=O)C2CC2)sc1C(=O)Nc1ccccc1,-5%,0%,-2%,4%,-13%,i
COCc1nnc(NC(=O)c2ccc(S(=O)(=O)N3CCCc4ccccc43)cc2)o1,?,4%,-1%,0%,?,i
Cc1ccc(CNC(=O)CCCc2ccccc2)cc1,3%,4%,4%,1%,16%,i
COC(=O)c1ccc(Nc2nc(-c3ccc(C)cc3)nc3ccccc23)cc1,.,.,1%,.,14µM*,i
CCCCc1ccc(S(=O)(=O)Nc2ccc(C)c(NS(C)(=O)=O)c2)cc1,-4%,8%,-5%,?,6%,i
O=C(c1ccc(OCCN2CCCCC2)cc1)c1c(-c2ccc(O)cc2)sc2cc(O)ccc12,-4%,18µM*!,-2%,-5%,23%,i
Cc1cccc(-n2ccnc2SCC(=O)Nc2cccc3ccccc23)c1,11%,.,-2%,.,22µM*,i
COCCNC(=O)CN1C(=O)/C(=C/c2ccccc2)Oc2ccc(C(C)(C)C)cc21,2%,20µM*,0%,1%,15%,i
O=c1[nH][nH]c2c1[C@@H](c1ccc(F)cc1)O[C@H](C1CCCCC1)C2,-2%,.,.,.,14%,i
Cc1cccc(C)c1NS(=O)(=O)c1ccc(-c2cnc(C3CC3)o2)cc1,?,-11%,-4%,2%,25µM*,i
CCCC[C@@H]1Cc2[nH][nH]c(=O)c2[C@@H](c2ccc(Cl)cc2)O1,5%,.,.,.,0%,i
S=C1NC(c2ccccc2)=NCN1c1ccccc1,0%,1%,0%,3%,13µM*,i
Cc1ccc(C(=O)OCC(=O)NC2CCCC(C)C2C)s1 (stereo unspecified),28%,.,-5%,.,?,i
Cc1ccc(S(=O)(=O)CCC(=O)c2cccc([N+](=O)[O-])c2)cc1,-48%,-3%,-13%,-8%,18µM*,i
N/C(=N\OC(=O)c1cccc2ccccc12)c1cccnc1,-5%,11%,?,5%[11.5 µM],20µM*,i
COc1ccc(/C=C/N(CCc2ccc(OC)c(OC)c2)C(=O)c2ccccn2)cc1,.,.,-4%,.,.,.
CCOC(=O)C1CCCN(C(=O)Cn2ncc3c(C)n(Cc4ccccc4F)c(C)c3c2=O)C1 (stereo unspecified),.,.,1%,.,14%,i
